Experimental data taken from PubChem BioAssay AID1159580 (chemical genetic matrix, 2015).
“And” between values parts separate entries of the source, which are not always exact repeats. Equal values may be shown once. Screen size: about 5,500 compounds; about 2,000 (36%) were called active. Not shown: some 18% with an inconclusive outcome. Cut-off read from the data, not from the text of the source: active = normalized growth mostly below about 0.91 (no sharp cut-off); inconclusive = no clear call, values can overlap the other calls; inactive = mostly above about 0.92. The list shows a part of the results.

Assay: chemical genetic growth profiling, strain panel (AID 1159580);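 note: tested at 20 µM; growth read once vehicle control cultures reached saturation at 30 °C; 1 = growth at the plate median or of vehicle wells; lower values mean less growth of the strain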
Conditions: S. cerevisiae deletion strains, growth OD

Measured: normalized growth

O=c1c(O)cccc2cc(O)c(O)c(O)c12
active: locus YAL021C, strain ccr4, active compounds read low 0.082 | locus YAL026C, strain drs2, active compounds read low 0.425 | locus YAL030W, strain snc1, active compounds read low 0.884 | locus YBL061C, strain skt5, active compounds read low 0.798 | locus YBR009C, strain hhf1, active compounds read low 0.76 | locus YBR023C, strain chs3, active compounds read low 0.668 | locus YBR171W, strain sec66, active compounds read low 0.881 | locus YBR229C, strain ROT2, active compounds read low 0.844 | locus YBR231C, strain swc5, active compounds read low 0.623 | locus YBR279W, strain paf1, active compounds read low 0.856 | locus YCL011C, strain gbp2, active compounds read low 0.859 | locus YCL016C, strain dcc1, active compounds read low 0.858 | locus YCL029C, strain bik1, active compounds read low 0.443 | locus YCL061C, strain MRC1, active compounds read low 0.833 | locus YCL069W, strain vba3, active compounds read low 0.858 | locus YCR088W, strain abp1, active compounds read low 0.875 | locus YDL035C, strain GPR1, active compounds read low 0.678 | locus YDL074C, strain BRE1, active compounds read low 0.497 | locus YDL101C, strain DUN1, active compounds read low 0.457 | locus YDL185W, strain tfp1, active compounds read low 0.501 | locus YDL192W, strain arf1, active compounds read low 0.742 | locus YDR069C, strain doa4, active compounds read low 0.166 | locus YDR101C, strain arx1, active compounds read low 0.479 | locus YDR137W, strain rgp1, active compounds read low 0.126 | locus YDR159W, strain sac3, active compounds read low 0.149 | locus YDR162C, strain NBP2, active compounds read low 0.515 | locus YDR195W, strain ref2 0.692 | locus YDR297W, strain sur2, active compounds read low 0.877 | locus YDR318W, strain mcm21, active compounds read low 0.885 | locus YDR334W, strain swr1, active compounds read low 0.515 | locus YDR335W, strain msn5, active compounds read low 0.18 | locus YDR388W, active compounds read low 0.855 | locus YDR392W, strain spt3, active compounds read low 0.738 | locus YDR502C, strain sam2, active compounds read low 0.569 | locus YEL003W, strain gim4, active compounds read low 0.671 | locus YEL037C, strain rad23, active compounds read low 0.716 | locus YEL061C, strain CIN8 (second series), active compounds read low 0.878 | locus YER015W, strain faa2, active compounds read low 0.593 | locus YER016W, strain bim1, active compounds read low 0.904 | locus YER111C, strain swi4, active compounds read low 0.22 | locus YER155C, strain BEM2 (second series), active compounds read low 0.489 | locus YER155C, strain BEM2, active compounds read low 0.664 | locus YER167W, strain BCK2, active compounds read low 0.865 | locus YFR010W, strain ubp6, active compounds read low 0.509 | locus YGL078C, strain dbp3, active compounds read low 0.841 | locus YGL086W, strain mad1, active compounds read low 0.758 | locus YGL167C, strain pmr1, active compounds read low 0.757 | locus YGL173C, strain kem1, active compounds read low 0.497 | locus YGL248W, strain PDE1, active compounds read low 0.775 | locus YGL253W, strain hxk2, active compounds read low 0.71 | locus YGR135W, strain pre9, active compounds read low 0.822 | locus YGR252W, strain gcn5, active compounds read low 0.716 | locus YHR013C, strain ard1, active compounds read low 0.577 | locus YHR027C, strain rpn1, active compounds read low 0.554 | locus YHR030C, strain SLT2, active compounds read low 0.898 and 0.73 | locus YHR079C, strain IRE1 (second series), active compounds read low 0.182 | locus YHR079C, strain IRE1, active compounds read low 0.654 | locus YHR129C, strain ARP1, active compounds read low 0.693 | locus YHR142W, strain chs7, active compounds read low 0.536 | locus YHR200W, strain rpn10, active compounds read low 0.817 | locus YIL066C, strain RNR3, active compounds read low 0.768 | locus YIL073C, strain SPO22, active compounds read low 0.508 | locus YIL125W, strain kgd1, active compounds read low 0.783 | locus YIR030C, strain dcg1, active compounds read low 0.812 | locus YJL092W, strain hpr5, active compounds read low 0.9 | locus YJL095W, strain BCK1 (second series), active compounds read low 0.754 | locus YJL095W, strain BCK1, active compounds read low 0.105 and 0.759 | locus YJL115W, strain asf1, active compounds read low 0.894 | locus YJL129C, strain trk1, active compounds read low 0.547 | locus YJL134W, strain LCB3, active compounds read low 0.872 | locus YJL154C, strain vps35, active compounds read low 0.816 | locus YJL164C, strain tpk1, active compounds read low 0.714 | locus YJL166W, strain qcr8, active compounds read low 0.802 | locus YJL187C, strain SWE1 (second series), active compounds read low 0.22 | locus YJL187C, strain SWE1, active compounds read low 0.813 | locus YJR066W, strain TOR1, active compounds read low 0.684
inactive: locus YBR021W, strain FUR4, active compounds read low 0.921 | locus YDL005C, strain med2, active compounds read low 0.978 | locus YDL040C, strain nat1, active compounds read low 0.946 | locus YDR001C, strain nth1, active compounds read low 0.925 | locus YER110C, active compounds read low 1.02 | locus YGL227W, strain vid30, active compounds read low 0.954 | locus YGL240W, strain doc1, active compounds read low 0.968 | locus YHR094C, strain hxt1, active compounds read low 0.98 | locus YJL168C, strain set2, active compounds read low 0.966
